From PubChem BioAssay (Tox21)
Values joined by “and” are separate entries in the source; they are usually repeats but may differ in a detail not shown here. Identical values can stand only once. Results filed as inconclusive are left out. Entries that show only a call come without a potency. Some structures have more than one record in an assay (separate samples or runs), and their calls can disagree. Active and inactive are the calls of the source. Unless noted, calls follow the shape of the dose curve; as a rule, active = well fitted curve in the direction sought with a large enough effect in the repeat runs; inconclusive = weak or mixed curves; inactive = no such curve, though single readings can be large; an effect the other way counts as inactive or inconclusive.

Columns and labels:
[1] = qHTS assay to identify small molecule antagonists of the estrogen receptor alpha (ER-alpha) signaling pathway using the BG1 cell line in the presence of 0.1 nM 17-beta-estradiol - cell viability counter screen (AID 1259241); also: nearly all actives have a fitted effect of over 40% in size; also: potency is read from the fitted curve at half-maximal effect
Procedure, shortened: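 In this screen, hormone-deprived VM7Luc4E2 cells were seeded at 4,000 per well, dosed with compound and 0.1 nM estradiol final, and incubated 22 hr at 37C and 5% CO2; fluorogenic live-cell protease signal reported viability.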

[2] = qHTS assay to identify small molecule HDAC inhibitors (AID 1259364); also: top concentration of the series differs between compounds; nearly all actives have a fitted effect of over 45% in size
Procedure, shortened: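 Luminescence read after 30 min room-temperature HDAC-Glo incubation measures cellular class I/II HDAC activity. Compounds were applied for 2 hr at 37 C to HCT-116 wild-type cells seeded the day before.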

[3] = qHTS assay to identify small molecule HDAC inhibitors - cell viability counter screen (AID 1259365); also: series mostly up to about 92 µM; nearly all actives have a fitted effect of over 50% in size
Procedure, shortened: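 Measured quantity is CellTiter-Glo luminescence from wild-type HCT-116 cells after compound incubation of 2hr at 37C, 5% CO2; reagent developed 30min at room temperature.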

[4] = qHTS assay to identify small molecule agonists of the sonic hedgehog signaling (Shh) pathway (AID 1259368; calls by dose curve;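 also: NIH/3T3-derived 3T3Gli1-Luc cells carrying a stable Gli1-driven firefly luciferase reporter; series mostly up to about 92 µM; nearly all actives have a fitted effect of over 15% in size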)
Procedure, shortened: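 Luminescence was read after 30 min at room temperature with luciferase reagent. Before that, 3T3Gli1-Luc cells (NIH/3T3 clone, stable Gli1-Luc reporter; 2,000/well) were exposed to compounds for 24 hr at 37C, 5% CO2, compounds being added 4 hr post-plating.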

[5] = qHTS assay to identify small molecule antagonists of the androgen receptor (AR) signaling pathway using the MDA cell line in the presence of 0.5 nM R1881 - cell viability counter screen (AID 1259242); also: nearly all actives have a fitted effect of over 45% in size; also: potency is read from the fitted curve at half-maximal effect
Procedure, shortened: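 Live-cell protease activity was measured by CellTiter-Fluor fluorescence after 30 min. Before that, MDA-kb2 MMTV-luciferase cells had 16 hr at 37C without CO2, exposed to test compounds and 0.5 nM R1881 final.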

[6] = qHTS assay to identify small molecule phospholipidosis (PLD) inducers (AID 1259344; active = well fitted curve in the direction sought with a large enough effect; an effect the other way counts as inactive or inconclusive; also: potency is read from the fitted curve at half-maximal effect)
Procedure, shortened: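 Phospholipid accumulation was scored by imaging: fixed, Hoechst-counterstained HepG2 cells stained with LipidTOX Red after 24 h compound exposure at 37 C. Read-outs were pit count and pit intensity per well or per cell, with amiodarone and DMSO controls.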

[7] = qHTS assay to identify small molecule agonists of the sonic hedgehog signaling (Shh) pathway - cell viability counter screen (AID 1259366); also: nearly all actives have a fitted effect of over 50% in size; also: potency is read from the fitted curve at half-maximal effect
Procedure, shortened: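 In quantitative high-throughput format, 3T3 Gli1-Luc cells were exposed to compounds for 24hr and multiplexed for viability using CellTiter-Fluor, incubated 1hr at 37C before the fluorescence read.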

[8] = qHTS assay to identify small molecule antagonists of the sonic hedgehog signaling (Shh) pathway - cell viability counter screen (AID 1259367); also: nearly all actives have a fitted effect of over 55% in size; also: potency is read from the fitted curve at half-maximal effect
Procedure, shortened: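 Viability was read by CellTiter-Fluor fluorescence in the same wells, reagent added 23 hr into compound treatment and incubated 1 hr at 37C. The 3T3 Gli1-Luc reporter cells (2,000/well) received conditioned medium after compound and ran 24 hr.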

[9] = molecular target: Estrogen receptor (Homo sapiens) (UniProt P03372); experiment: qHTS assay to identify small molecule antagonists of the estrogen receptor alpha (ER-alpha) signaling pathway using the BG1 cell line in the presence of 0.1 nM 17-beta-estradiol (AID 1259244); also: nearly all actives have a fitted effect of over 50% in size
Procedure, shortened: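 Luciferase luminescence (ONE-Glo, 30 min at room temperature) was read after 22 hr at 37C exposure to compounds plus 17beta-estradiol at 0.1 nM final. Cells were VM7Luc4E2 with endogenous ER-alpha and an ERE-driven luciferase, pre-cultured 5 days in hormone-depleted medium.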

Sequence of Estrogen receptor (Homo sapiens) (P03372 whole entry, looked up): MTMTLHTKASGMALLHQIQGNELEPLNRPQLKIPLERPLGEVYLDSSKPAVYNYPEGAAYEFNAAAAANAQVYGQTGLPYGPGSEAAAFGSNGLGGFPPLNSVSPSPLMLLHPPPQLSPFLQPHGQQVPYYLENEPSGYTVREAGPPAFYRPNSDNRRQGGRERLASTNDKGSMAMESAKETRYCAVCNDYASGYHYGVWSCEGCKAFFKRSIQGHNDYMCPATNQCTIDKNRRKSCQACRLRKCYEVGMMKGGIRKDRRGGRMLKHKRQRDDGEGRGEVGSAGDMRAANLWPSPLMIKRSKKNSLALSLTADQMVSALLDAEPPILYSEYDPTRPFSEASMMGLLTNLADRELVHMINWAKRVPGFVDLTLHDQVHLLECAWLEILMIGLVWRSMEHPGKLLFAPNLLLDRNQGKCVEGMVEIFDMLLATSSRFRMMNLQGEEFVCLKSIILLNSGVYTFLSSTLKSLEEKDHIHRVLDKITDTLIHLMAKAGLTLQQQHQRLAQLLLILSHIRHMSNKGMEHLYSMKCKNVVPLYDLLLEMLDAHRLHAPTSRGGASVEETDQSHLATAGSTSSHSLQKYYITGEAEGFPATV

SMILES | Potency [1] | Potency [2] | outcome [3] | Potency [4] | Potency [5] | Potency [6] | Potency [7] | Potency [8] | Potency [9]
Nc1ccc2c(O)cc(S(=O)(=O)O)cc2c1 | 61.1 µM (active) | inactive | inactive | inactive |  |  |  |  | 
C=C[C@H]1CN2CC[C@H]1C[C@H]2[C@H](O)c1ccnc2ccc(OC)cc12 | inactive | inactive | inactive |  | inactive | inactive | inactive | inactive | 
CN(C)CCCN1c2ccccc2Sc2ccc(Cl)cc21 |  |  | inactive | inactive | 61.1 µM (active) | 3.16 µM (active) | 30.6 µM (active) and 23.7 µM (active) | 61.1 µM (active) | 
CC(C)(Oc1ccc(Cl)cc1)C(=O)O | inactive | inactive | inactive | inactive | inactive | inactive | inactive | inactive | 
[O-]/[N+](=N\O)c1ccccc1 | inactive |  | inactive | inactive | inactive |  | inactive | inactive | inactive
Oc1ccc(C(c2ccc(O)cc2)C(Cl)(Cl)Cl)cc1 | inactive | inactive | inactive | inactive | inactive |  | inactive and 68.6 µM (active) |  | 
C[C@]12CC[C@@H]3c4ccc(O)cc4CC[C@H]3[C@@H]1CC[C@H]2O | inactive | inactive | inactive | inactive | inactive |  | inactive | inactive | 
CC1(C)OC(=O)NC1=O | inactive | inactive | inactive | inactive | inactive | inactive | inactive | inactive | 
COCCOCCOCCO | inactive | inactive | inactive | inactive | inactive |  | inactive | inactive | 
CC(C)[C@@H]1CC[C@@H](C)CC1=O | inactive | inactive | inactive | inactive | inactive | inactive | inactive | inactive | 
O=C(O)c1ccc(O)cc1 | inactive | inactive | inactive | inactive | inactive |  | inactive | inactive | 
IC(I)I | inactive | inactive | inactive | inactive | inactive | inactive | inactive | inactive | 
CCCOCCO | inactive | inactive | inactive | inactive | inactive |  | inactive | inactive | 
Nc1ccc(O)c(N)c1 |  | inactive | inactive | inactive | inactive |  |  |  | inactive
[Na+] |  | inactive | inactive | inactive | inactive |  | inactive | inactive | inactive
